Test results taken from PubChem BioAssay (NCATS).
Records with an inconclusive call do not appear. Activity calls are given as the source filed them. Unless noted, calls come from the whole dose curve; as a rule, active = well fitted curve in either direction with a large enough effect (not every such curve was filed as active); inconclusive = small, poorly fitted or top-dose-only effect, or another doubt; inactive = flat fitted curve, though single readings scatter. Residues, ends and D or L forms follow the SMILES beside them.

Tests used:
[1] = biological target: Lysosomal acid glucosylceramidase (Homo sapiens) (UniProt P04062); assay: Glucocerebrosidase-p2 (AID 348; in the data active = potency below about 10 µM; note: potency is the fitted concentration of half-maximal effect); conditions: purified GBA, blue fluorogenic substrate, 40 min
Method in brief: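 Compounds titrated from 0.6 nM upwards against 0.2 nM enzyme in pH 5.9 citric acid/KH2PO4, taurocholate, tween-20; blue fluorogenic substrate 80 uM, 40 min room temperature, stopped and read Ex 365/Em 440 for AC50.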

[2] = AP1 Signaling Pathway (AID 357); conditions: ME-180 AP-1-bla reporter, EGF-induced, beta-lactamase ratio, 5 h; at 7.69 µM (top of the series) unless noted; note: % is set by controls: 0 for no effect and ±100 for the full control effect
Method in brief: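 ME-180 cells with beta-lactamase reporter under AP-1 response element, stimulated with EC50 EGF; compounds tested in titration series, 5 h at 37 °C. CCF4 substrate added 2.5 h at room temperature; 460/530 nm emission ratio gave %activity and AC50.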

[3] = NFAT Signaling Pathway (AID 444); conditions: Jurkat NFAT-bla M1, carbachol, beta-lactamase ratio, 5 h; at 7.69 µM (top of the series) unless noted;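 note: carbachol stimulus at about its EC50 of 1 µM final; % is set by controls: 0 for no effect and ±100 for the full control effect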
Method in brief: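 Jurkat cells with NFAT-driven β-lactamase reporter and co-expressed M1 receptor, stimulated with carbachol (final 1 uM, ~EC50), compound titration, 5 h at 37 °C. CCF4 loaded 1 h at RT; 460/530 nm ratio gave %activity and AC50.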

[4] = Stat Signaling Pathway (AID 446); conditions: ME-180 (cervical carcinoma) SIE beta-lactamase reporter, IL-6 stimulated, 5 h; at 7.69 µM (top of the series) unless noted;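 note: ME-180 cervical cancer cells given 40 pM IL-6 alongside compound; SIE-controlled beta-lactamase reporter measured as 460/530 nm FRET emission ratio; % is set by controls: 0 for no effect and ±100 for the full control effect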
Method in brief: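 IL-6/STAT signaling read in ME-180 cells via an SIE beta-lactamase reporter. Stimulus was 40 pM IL-6 (its AC50) for 5 hrs, so both activation and inhibition register.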

[5] = biological target: Glucocorticoid receptor (Homo sapiens) (UniProt P04150); assay: GR-GFP Redistribution (AID 450;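 active = compounds whose dose series gives a full or clear partial fitted curve of increased nuclear translocation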; note: potency is the fitted concentration of half-maximal effect); conditions: U2OS GR-GFP nuclear translocation, laser cytometry, 2 h
[6] = biological target: Glucocorticoid receptor (Homo sapiens) (UniProt P04150); assay: GR-EFC Redistribution (AID 451; calls by dose curve; note: potency is the fitted concentration of half-maximal effect); conditions: CHO-K1 GR-EFC translocation, beta-gal luminescence, 2 h
Method in brief: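 CHO-K1 cells expressing nuclear EA and GR-ED fragments of b-gal; compounds titrated up to 46 uM final, 2 h at 37 C. GR nuclear translocation read as complemented b-gal luminescence after 1 h RT detection.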

[7] = biological target: Mitogen-activated protein kinase 10 (Mus musculus) (UniProt Q61831); assay: JNK3 AlphaScreen Assay (AID 530); conditions: JNK3 lysate, c-Jun phosphorylation; series mostly up to 11.4 µM;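 note: kinase came from lysate of stimulated human HepG2 cells; signal reports phosphorylation of biotinylated GST-cJun 1-79 at Ser73 with 10 µM ATP; % is set by controls: 0 for no effect and ±100 for the full control effect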
Method in brief: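 Pre-activated (IL-1β/TNFα) JNK3 in HepG2 lysates phosphorylates biotin-GST-cJun(1-79), 10 uM ATP; anti-phospho-cJun(Ser73) AlphaScreen read at room temperature, pH 7.6 Tris buffer. Compounds pre-incubated 15 min as titrations.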

[8] = biological target: 3',5'-cyclic-AMP phosphodiesterase 4B (Homo sapiens) (UniProt Q07343); assay: qHTS Assay for Inhibitors of PDE-IV (AID 607; active = well fitted activation curve with a large enough effect in the main read-out, with a control signal flat, not every such curve was filed as active; note: % of control where 0% means no effect); conditions: HEK293 ACTOne CNG channel cells, membrane potential fluorescence; series mostly up to 22.9 µM
Method in brief: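 Live HEK293 cells with a modified cyclic nucleotide-gated (CNG) channel report intracellular cAMP via membrane-potential dye fluorescence (ex 535/em 590 nm). Endogenous PDE-IV was targeted. Compounds were tested at up to 22.9 uM final; RO 20-1724 100 uM served as control.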

Sequence of Glucocorticoid receptor (Homo sapiens) (P04150 whole entry, looked up, the tested form may be a part): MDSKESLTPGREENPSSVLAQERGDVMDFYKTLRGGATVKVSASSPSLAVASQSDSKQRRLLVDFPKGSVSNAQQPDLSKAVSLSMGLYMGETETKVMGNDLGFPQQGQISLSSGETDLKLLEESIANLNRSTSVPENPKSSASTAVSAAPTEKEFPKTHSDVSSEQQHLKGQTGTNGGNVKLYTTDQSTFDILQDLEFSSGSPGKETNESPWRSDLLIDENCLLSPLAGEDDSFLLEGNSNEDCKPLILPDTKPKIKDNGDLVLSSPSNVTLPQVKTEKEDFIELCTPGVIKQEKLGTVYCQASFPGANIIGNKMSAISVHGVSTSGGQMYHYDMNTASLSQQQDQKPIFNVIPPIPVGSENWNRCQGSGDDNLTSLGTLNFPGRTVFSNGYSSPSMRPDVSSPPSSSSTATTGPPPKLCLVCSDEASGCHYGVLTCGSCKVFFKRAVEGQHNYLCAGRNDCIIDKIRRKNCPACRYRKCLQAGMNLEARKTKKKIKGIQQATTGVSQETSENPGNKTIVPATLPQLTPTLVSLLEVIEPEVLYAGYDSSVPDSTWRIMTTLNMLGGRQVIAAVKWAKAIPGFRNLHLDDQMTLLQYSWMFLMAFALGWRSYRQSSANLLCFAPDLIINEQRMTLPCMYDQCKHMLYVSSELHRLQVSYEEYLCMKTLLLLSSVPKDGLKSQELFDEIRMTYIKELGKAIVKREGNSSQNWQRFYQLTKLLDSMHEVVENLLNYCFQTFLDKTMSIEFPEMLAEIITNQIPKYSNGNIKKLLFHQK
Sequence of 3',5'-cyclic-AMP phosphodiesterase 4B (Homo sapiens) (Q07343 whole entry, looked up): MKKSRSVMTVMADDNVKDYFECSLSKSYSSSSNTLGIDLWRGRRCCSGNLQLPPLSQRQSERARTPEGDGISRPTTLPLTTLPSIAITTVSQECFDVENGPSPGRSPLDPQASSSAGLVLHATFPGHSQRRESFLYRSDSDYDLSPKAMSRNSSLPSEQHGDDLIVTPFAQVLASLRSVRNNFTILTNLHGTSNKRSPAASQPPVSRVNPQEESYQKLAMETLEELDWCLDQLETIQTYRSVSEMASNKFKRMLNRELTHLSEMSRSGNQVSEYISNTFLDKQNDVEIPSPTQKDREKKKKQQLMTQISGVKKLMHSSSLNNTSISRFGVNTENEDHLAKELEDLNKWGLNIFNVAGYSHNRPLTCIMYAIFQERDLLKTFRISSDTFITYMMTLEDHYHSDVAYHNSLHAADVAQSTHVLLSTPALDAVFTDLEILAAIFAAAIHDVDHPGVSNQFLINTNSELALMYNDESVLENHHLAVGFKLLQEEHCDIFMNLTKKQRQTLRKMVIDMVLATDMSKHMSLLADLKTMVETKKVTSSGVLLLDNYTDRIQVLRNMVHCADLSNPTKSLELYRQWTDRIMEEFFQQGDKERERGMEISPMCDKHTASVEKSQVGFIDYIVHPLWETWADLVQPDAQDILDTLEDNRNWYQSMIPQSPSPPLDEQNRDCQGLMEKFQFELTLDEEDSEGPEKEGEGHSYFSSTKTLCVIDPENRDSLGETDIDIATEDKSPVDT
Sequence of Lysosomal acid glucosylceramidase (Homo sapiens) (P04062 whole entry, looked up): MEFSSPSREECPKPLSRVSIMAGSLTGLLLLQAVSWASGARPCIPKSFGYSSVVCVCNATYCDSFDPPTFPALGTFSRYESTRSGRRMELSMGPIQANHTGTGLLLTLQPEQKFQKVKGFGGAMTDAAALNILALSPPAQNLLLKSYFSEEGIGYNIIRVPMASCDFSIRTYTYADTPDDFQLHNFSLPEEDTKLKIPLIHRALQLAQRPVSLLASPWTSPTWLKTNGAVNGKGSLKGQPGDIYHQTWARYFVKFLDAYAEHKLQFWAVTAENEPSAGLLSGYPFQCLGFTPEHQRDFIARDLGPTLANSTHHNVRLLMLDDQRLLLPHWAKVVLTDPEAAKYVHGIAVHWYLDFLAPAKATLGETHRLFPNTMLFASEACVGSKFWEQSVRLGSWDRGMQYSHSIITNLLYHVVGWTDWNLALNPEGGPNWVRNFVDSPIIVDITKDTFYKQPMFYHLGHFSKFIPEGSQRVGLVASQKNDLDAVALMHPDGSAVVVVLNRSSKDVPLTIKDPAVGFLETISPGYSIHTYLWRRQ

COc1ccc(-c2nc3cnc(OC)nc3n(Cc3cccs3)c2=O)cc1
inactive: Potency [1] > 11.4 µM | activity change, negative = inhibition [2] 20.7% | activity change, negative = inhibition [3] 8.9% | activity, negative = inhibition [4] 14.3% | Potency [5] > 9.22 µM | Potency [6] > 46 µM | Potency [7]

O=C(O)C(Cc1ccccc1)Cc1ccccc1
inactive: Potency [1] > 11.4 µM | activity change, negative = inhibition [2] 8.41% | activity change, negative = inhibition [3] 1.48% | activity, negative = inhibition [4] -8.39% | Potency [5] > 46 µM | Potency [6] > 9.22 µM | Potency [7] | Potency [8]

C[C@@H](NC(=O)C1(N)CCCC1)C(=O)O (HELM PEPTIDE1{[NC1(C(=O)[*:2])CCCC1].[dA]}$$$$V2.0)
inactive: Potency [1] > 11.4 µM | activity change, negative = inhibition [2] 5.64% | activity change, negative = inhibition [3] 15.7% | activity, negative = inhibition [4] 6.26% | Potency [5] > 46 µM | Potency [6] > 9.22 µM | Potency [7] | Potency [8]

COc1cc(C(=O)O)c([N+](=O)[O-])c(OC)c1OC
inactive: Potency [1] > 11.4 µM | activity change, negative = inhibition [2] 4.41% | activity change, negative = inhibition [3] 3.25% | activity, negative = inhibition [4] 0.596% | Potency [5] > 46 µM | Potency [6] > 9.22 µM | Potency [7] | Potency [8]

CC1=C(/C=C\C(=O)O)C(C)(C)CCC1
inactive: Potency [1] > 11.4 µM | activity change, negative = inhibition [2] 4.18% | activity change, negative = inhibition [3] 11.9% | activity, negative = inhibition [4] 0.469% | Potency [5] > 46 µM | Potency [6] > 9.22 µM | Potency [7] | Potency [8]

O=C(O)CCn1cnc2c(=S)nc[nH]c21
inactive: Potency [1] > 11.4 µM | activity change, negative = inhibition [2] -2.08% | activity change, negative = inhibition [3] 1.47% | activity, negative = inhibition [4] -0.455% | Potency [5] > 46 µM | Potency [6] > 9.22 µM | Potency [7] | Potency [8]

O=C1c2ccccc2C(=O)N1C1(C(=O)NC2(C(=O)O)CCCC2)CCCC1
inactive: Potency [1] > 11.4 µM | activity change, negative = inhibition [2] 0.0237% | activity change, negative = inhibition [3] 10.1% | activity, negative = inhibition [4] 0.797% | Potency [5] > 46 µM | Potency [6] > 9.22 µM | Potency [7] | Potency [8]

O=C(O)[C@H]1CCCC[C@@H]1C(=O)Nc1nc2ccccc2[nH]1
inactive: Potency [1] > 11.4 µM | activity change, negative = inhibition [2] 1.58% | activity change, negative = inhibition [3] 9.82% | activity, negative = inhibition [4] 2.07% | Potency [5] > 46 µM | Potency [6] > 9.22 µM | Potency [7] | Potency [8]

NC(=O)N[C@H](CC(=O)O)C(=O)O
inactive: Potency [1] > 11.4 µM | activity change, negative = inhibition [2] -2.2% | activity change, negative = inhibition [3] 0.469% | activity, negative = inhibition [4] -0.625% | Potency [5] > 46 µM | Potency [6] > 9.22 µM | Potency [7] | Potency [8]

O=C1CCC[C@H]1C(=O)Nc1ccc2ccccc2c1
inactive: Potency [1] > 11.4 µM | activity change, negative = inhibition [2] 7.06% | activity change, negative = inhibition [3] 16.2% | activity, negative = inhibition [4] 8.65% | Potency [5] > 46 µM | Potency [6] > 9.22 µM | Potency [7] | Potency [8]

O=C(O)[C@H](Cc1ccccc1)N1C(=O)c2ccccc2C1=O
inactive: Potency [1] > 11.4 µM | activity change, negative = inhibition [2] -3.82% | activity change, negative = inhibition [3] 16.6% | activity, negative = inhibition [4] -2.52% | Potency [5] > 46 µM | Potency [6] > 9.22 µM | Potency [7] | Potency [8]

O=C(O)CSc1ccc(N=C=S)cc1
inactive: Potency [1] > 11.4 µM | activity change, negative = inhibition [2] 7.13% | activity change, negative = inhibition [3] 27.9% | activity, negative = inhibition [4] 5.22% | Potency [5] > 46 µM | Potency [6] > 9.22 µM | Potency [7] | Potency [8]

c1ccc(CCNCc2ccco2)nc1
inactive: Potency [1] > 11.4 µM | activity change, negative = inhibition [2] 3.76% | activity change, negative = inhibition [3] -2.01% | activity, negative = inhibition [4] 1.92% | Potency [5] > 46 µM | Potency [6] > 9.22 µM | Potency [7] | Potency [8]

CCCS(=O)(=O)O
inactive: Potency [1] > 11.4 µM | activity change, negative = inhibition [2] -5.23% | activity change, negative = inhibition [3] 0.712% | activity, negative = inhibition [4] 4.08% | Potency [5] > 46 µM | Potency [6] > 9.22 µM | Potency [7] | Potency [8]

N=C(N)c1ccc(/C=C\c2ccc(C(=N)N)cc2)cc1
inactive: Potency [1] > 11.4 µM | activity change, negative = inhibition [2] 0.27% | activity change, negative = inhibition [3] -7.18% | activity, negative = inhibition [4] 7.39% | Potency [5] > 46 µM | Potency [6] > 9.22 µM | Potency [7] | Potency [8]

N=C(N)C(N=Nc1ccccc1)C(=N)N (stereo not given)
inactive: Potency [1] > 11.4 µM | activity change, negative = inhibition [2] 1.88% | activity change, negative = inhibition [3] 3.59% | activity, negative = inhibition [4] 1.6% | Potency [5] > 46 µM | Potency [6] > 9.22 µM | Potency [7] | Potency [8]

NC1=N[C@H](c2ccc(Cl)cc2)N(c2ccc(S(=O)(=O)Nc3ncccn3)cc2)C(N)=N1
inactive: Potency [1] > 11.4 µM | activity change, negative = inhibition [2] -10.6% | activity change, negative = inhibition [3] -0.0424% | activity, negative = inhibition [4] -0.946% | Potency [5] > 46 µM | Potency [6] > 9.22 µM | Potency [7] | Potency [8]
